Laboratory results reported in PubChem BioAssay (Tox21).
Records with an inconclusive call do not appear. Active and inactive are the calls of the source. Calls follow the shape of the dose curve; as a rule, active = well fitted cell-killing curve with a large enough effect in the repeat runs; inconclusive = weak or mixed curves, or effect the other way; inactive = flat fitted curve, though single readings scatter.

assay: qHTS assay to identify small molecule agonists of the constitutive androstane receptor (CAR) signaling pathway - cell viability counter screen (AID 1224836); details: HepG2-CYP2B6-hCAR viability, CellTiter-Fluor, 23 h, PK11195 added to every well; series mostly up to 92.4 µM
Method in brief: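 Double-stable HepG2 hepatoma cells (hCAR plus CYP2B6-2.2kb) are treated for 23 h at 37 C with test compounds in 15-point concentration series. PK11195 at 0.75 uM final is co-added. Cell viability is quantified by CellTiter-Fluor.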
Also: nearly all actives have a fitted effect of over 45% in size.

Structure (SMILES)	outcome
C=C(C)C(=O)OCCOC1CC2CC1C1C=CCC21 (centres undefined)	inactive
O=C(O)CCCCCCCCCC(=O)O	inactive
CC(=O)OC1CCC(C(C)(C)C)CC1 (centres undefined)	inactive
CCCCCCCCCCCBr	inactive
Cc1cc(=O)oc2cc(O[C@@H]3SC[C@@H](O)[C@H](O)[C@H]3O)ccc12	inactive
CCN1CCN(C(=O)N[C@@H](C(=O)N[C@@H]2C(=O)N3[C@@H]2SC(C)(C)[C@H]3C(=O)O)c2ccccc2)C(=O)C1=O	inactive
CC[N+](C)(CC)CC	inactive
COc1cc(OC)cc(OC)c1	inactive
O=S(=O)(O)c1ccc(Cl)cc1	inactive
CC1=C(O)C(=O)CO1	inactive
CCOC(=O)CN1CCCC1=O	inactive

assay: qHTS assay to identify small molecule antagonists of the constitutive androstane receptor (CAR) signaling pathway - cell viability counter screen (AID 1224837); details: HepG2-CYP2B6-hCAR viability, CellTiter-Fluor, 23 h, co-treated with 50 nM CITCO; series mostly up to 92.4 µM
Method in brief: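 Using CellTiter-Fluor, viability is scored in HepG2 cells stably carrying hCAR and a 2.2kb CYP2B6 reporter after 23 hr compound exposure across 15 concentrations, with CITCO present at 50 nM.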

Structure (SMILES)	outcome
Nc1nc(Cl)cc(Cl)n1	inactive
Cc1ccc(NC(N)=O)cc1	inactive
CCCC(=O)C(CC)Sc1ccoc1C (centres undefined)	inactive
Cc1ccc(O)c(C(=O)c2ccccc2)c1	inactive
CCOC(=O)c1ccc(N(C)C)cc1	inactive
COC(=O)c1c(C)cc(O)c(C)c1O	inactive
COc1cc(NS(=O)(=O)c2ccc(N)cc2)ncn1	inactive
Clc1ccc2c(c1)Nc1ccccc1S2	inactive
O=Cc1ccccc1S(=O)(=O)O	inactive
CC(C)(O)c1ccc(C(C)(C)O)cc1	inactive
COc1cc(C(=O)NC2CCCNC2)cc(OC)c1OC (centres undefined)	inactive
Cc1nc2ccc(Cl)cc2[nH]1	inactive
COC(=O)C(c1ccccc1Cl)N1CCc2sccc2C1 (centres undefined)	inactive
CC1(C)S[C@@H]2[C@H](NC(=O)Cc3ccccc3)C(=O)N2[C@H]1C(=O)O (tested in a mixture with another compound)	inactive
CCCCC(CC)CCC(CC(C)C)OS(=O)(=O)O (centres undefined)	inactive
Nc1cc(S(=O)(=O)O)ccc1O	inactive
O=C(O)COc1ccc2ccccc2c1	inactive
O=S(=O)(O)CC(O)CCl (centres undefined)	inactive
O=C(c1ccccc1)c1cccc(O)c1	inactive

Structure (SMILES)	outcome
O=C1Nc2ccccc2C1=O	inactive
CCCC(C)C(O)CC (centres undefined)	inactive
Cc1cc(N)no1	inactive
NNC(=O)OCc1ccccc1	inactive
CCCCCCC(O)CO (centres undefined)	inactive
C=CCOC(=O)CCCCCCCC	inactive
Cc1cc(C)c(C)c(C)c1	inactive
Cc1cc2c(cc1CC(=O)c1sccc1S(=O)(=O)Nc1onc(C)c1Cl)OCO2	inactive
C=C(C)C(=O)OCCOC1CC2CC1C1C=CCC21 (centres undefined)	inactive
O=C(O)CCCCCCCCCC(=O)O	inactive
CC(=O)OC1CCC(C(C)(C)C)CC1 (centres undefined)	inactive
CCCCCCCCCCCBr	inactive
Cc1cc(=O)oc2cc(O[C@@H]3SC[C@@H](O)[C@H](O)[C@H]3O)ccc12	inactive
CCN1CCN(C(=O)N[C@@H](C(=O)N[C@@H]2C(=O)N3[C@@H]2SC(C)(C)[C@H]3C(=O)O)c2ccccc2)C(=O)C1=O	inactive
CC[N+](C)(CC)CC	inactive
COc1cc(OC)cc(OC)c1	inactive
O=S(=O)(O)c1ccc(Cl)cc1	inactive
CC1=C(O)C(=O)CO1	inactive
CCOC(=O)CN1CCCC1=O	inactive
